{
  "source": "ChEMBL document CHEMBL3988442",
  "about": "“University of Dundee, Small-Polar-MMV Screening Library” (2021)",
  "note": "The campaign covered roughly 48,000 compounds. About 13,000 (27%) showed an effect of 50% or more. This is one part of the list.",
  "data": [
    {"test_system": "Wolbachia pipientis", "test": "Anti-Wolbachia Cell-Based Screen", "assay_type": "functional", "parameters": "scale not given: in the data most compounds retested in dose-response had high values", "conditions": "5 µM", "units": {"Percent Effect": "%"}, "values": [
      {"smiles": "COc1cccc(OC)c1C(C(=O)O)N(C)Cc1c(C)n[nH]c1C", "note": "(stereo not drawn)", "Percent Effect": -9.19},
      {"smiles": "O=C(CN1CC(c2nc(-c3ccco3)no2)C1)NCC1CCCO1.O=C(O)C(=O)O", "note": "(stereo not drawn)", "Percent Effect": 8.836},
      {"smiles": "Cc1ccoc1C(=O)N1C[C@@H]2COC[C@]2(COCc2cccnc2)C1.O=C(O)C(F)(F)F", "Percent Effect": -8.448},
      {"smiles": "Clc1ccccc1-c1nnc(CN2CCCC2Cn2cncn2)o1", "note": "(stereo not drawn)", "Percent Effect": 104.1},
      {"smiles": "OCC(CO)Nc1ccc2ccc(Cl)c(Cl)c2n1", "Percent Effect": 21.88},
      {"smiles": "NC(=O)CCn1cc(CNCCCc2ccccc2O)c2ccccc21", "Percent Effect": 15.24},
      {"smiles": "CCNC(=O)CN(CC)C(=O)c1cc(-c2cccc(Cl)c2)no1", "Percent Effect": -7.468},
      {"smiles": "COc1ccc(NC(=O)N(C)Cc2ccc(Br)o2)cn1", "Percent Effect": 12.08},
      {"smiles": "CCN(CCO)Cc1cn(-c2cccc(F)c2)nc1-c1ccc(C)o1", "Percent Effect": 11.71},
      {"smiles": "O=C(O)C(F)(F)F.O=C(c1cscn1)N1CCC2(CCN(Cc3nccs3)CC2)C1", "Percent Effect": 11.65},
      {"smiles": "CC(=O)N1CCN(c2ccccc2CNc2ccc3[nH]ncc3c2)CC1", "Percent Effect": -1.242},
      {"smiles": "Cn1ncc2c(=O)[nH]c(N3CCCC3c3cccc(Cl)c3)nc21", "note": "(stereo not drawn)", "Percent Effect": -9.423},
      {"smiles": "Cn1nnc2c1CCN(Cc1ccoc1)C2COCc1ccccc1.O=C(O)C(F)(F)F", "note": "(stereo not drawn)", "Percent Effect": 14.93},
      {"smiles": "Cc1nn(C)cc1-c1ccnc(N2CCCN(CC(C)C)CC2)n1", "Percent Effect": 87.41},
      {"smiles": "CNc1nc(C2CCCN2C(C)=O)nc2c1CN(CCO)CC2.O=CO", "note": "(stereo not drawn)", "Percent Effect": 123.3},
      {"smiles": "Cn1cc(-c2cnc(-c3ccnn3C)nc2)cc1C(=O)NC1CC1", "Percent Effect": 95.89},
      {"smiles": "CCOC(=O)N1CCN(Cc2ccc(OCc3nccn3C)cc2)CC1", "Percent Effect": 3.799},
      {"smiles": "CSc1[nH]c(=O)c(C(=O)N2CCCC2C2CCCC2)cc1C#N", "note": "(stereo not drawn)", "Percent Effect": 90.55},
      {"smiles": "COC(C)c1noc(CN(C)c2ncc(Br)cn2)n1", "note": "(stereo not drawn)", "Percent Effect": 13.56},
      {"smiles": "O=C1NCCCc2[nH]c(Cc3cccc(F)c3)nc21", "Percent Effect": -0.783},
      {"smiles": "CCN(CC)CCNC(=O)c1ccn(COc2cc(C)cc(C)c2)n1", "Percent Effect": 5.075},
      {"smiles": "COCc1cnc2n1CCN(C(=O)c1cc3cc(Cl)ccc3o1)C2C", "note": "(stereo not drawn)", "Percent Effect": 1.755},
      {"smiles": "O=C1NCCCCC1SCc1coc(-c2cccc(F)c2)n1", "note": "(stereo not drawn)", "Percent Effect": -23.71},
      {"smiles": "NC(=O)CCn1nnc(-c2cc3ccccc3o2)n1", "Percent Effect": 8.655},
      {"smiles": "COc1ccccc1CNC(=O)c1ccccc1-n1cnc(CN)c1", "Percent Effect": 104.3},
      {"smiles": "CCn1ncc(C(=O)N2CCN(CC3CCCO3)CC2)c1C", "note": "(stereo not drawn)", "Percent Effect": -12.64},
      {"smiles": "COc1ccc(C(=O)N2CCN(C(=O)CCCc3cn[nH]c3)CC2)cc1", "Percent Effect": -2.583},
      {"smiles": "COC1CCN(CCNC(=O)C2CCCCC2)CC1", "Percent Effect": -3.467}
    ]}
  ]
}
